Measurements reported in PubChem BioAssay.
The source made the active and inactive calls.

Assays:
[1] = binders of probe aFSTL3 on microarray, primary screen, stem cell growth factor project, biochemical, small-molecule microarray, fluorescence 635/667 (AID 1064); settings: higher = more signal;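 also: measures binding of the biotinylated anti-FSTL3 antibody to printed compounds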
[2] = binders from COS7 lysate, DM2A8 probe, primary screen, torsin A project, cell lysate, small-molecule microarray, fluorescence 635/667 (AID 1065); settings: higher = more signal, COS7 lysate expressing mutant human TOR1A
[3] = binders of probe aFGF2 on microarray, primary screen, stem cell growth factor project, biochemical, small-molecule microarray, fluorescence 635/667 (AID 1067); settings: higher = more signal;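 also: measures binding of biotinylated aFGF2 protein to printed compounds on slides; z-score merges feature fluorescence and signal-to-noise across triplicate slides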
[4] = binders of probe aFGF10 on microarray, primary screen, stem cell growth factor project, biochemical, small-molecule microarray, fluorescence 635/667 (AID 1071); settings: higher = more signal;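 also: score merges 667 nm spot intensity and signal to noise from triplicate slides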
[5] = molecular target: Neurogenic locus notch homolog protein 2 (Homo sapiens) (UniProt Q04721); test: Notch2 binders on small-molecule microarrays, primary screen, biochemical, small-molecule microarray, 635 nm fluorescence, stem cell growth factors (AID 1073); settings: Notch2 binding, higher = more signal
Chain of Neurogenic locus notch homolog protein 2 (Homo sapiens) (Q04721 whole entry, looked up, canonical isoform): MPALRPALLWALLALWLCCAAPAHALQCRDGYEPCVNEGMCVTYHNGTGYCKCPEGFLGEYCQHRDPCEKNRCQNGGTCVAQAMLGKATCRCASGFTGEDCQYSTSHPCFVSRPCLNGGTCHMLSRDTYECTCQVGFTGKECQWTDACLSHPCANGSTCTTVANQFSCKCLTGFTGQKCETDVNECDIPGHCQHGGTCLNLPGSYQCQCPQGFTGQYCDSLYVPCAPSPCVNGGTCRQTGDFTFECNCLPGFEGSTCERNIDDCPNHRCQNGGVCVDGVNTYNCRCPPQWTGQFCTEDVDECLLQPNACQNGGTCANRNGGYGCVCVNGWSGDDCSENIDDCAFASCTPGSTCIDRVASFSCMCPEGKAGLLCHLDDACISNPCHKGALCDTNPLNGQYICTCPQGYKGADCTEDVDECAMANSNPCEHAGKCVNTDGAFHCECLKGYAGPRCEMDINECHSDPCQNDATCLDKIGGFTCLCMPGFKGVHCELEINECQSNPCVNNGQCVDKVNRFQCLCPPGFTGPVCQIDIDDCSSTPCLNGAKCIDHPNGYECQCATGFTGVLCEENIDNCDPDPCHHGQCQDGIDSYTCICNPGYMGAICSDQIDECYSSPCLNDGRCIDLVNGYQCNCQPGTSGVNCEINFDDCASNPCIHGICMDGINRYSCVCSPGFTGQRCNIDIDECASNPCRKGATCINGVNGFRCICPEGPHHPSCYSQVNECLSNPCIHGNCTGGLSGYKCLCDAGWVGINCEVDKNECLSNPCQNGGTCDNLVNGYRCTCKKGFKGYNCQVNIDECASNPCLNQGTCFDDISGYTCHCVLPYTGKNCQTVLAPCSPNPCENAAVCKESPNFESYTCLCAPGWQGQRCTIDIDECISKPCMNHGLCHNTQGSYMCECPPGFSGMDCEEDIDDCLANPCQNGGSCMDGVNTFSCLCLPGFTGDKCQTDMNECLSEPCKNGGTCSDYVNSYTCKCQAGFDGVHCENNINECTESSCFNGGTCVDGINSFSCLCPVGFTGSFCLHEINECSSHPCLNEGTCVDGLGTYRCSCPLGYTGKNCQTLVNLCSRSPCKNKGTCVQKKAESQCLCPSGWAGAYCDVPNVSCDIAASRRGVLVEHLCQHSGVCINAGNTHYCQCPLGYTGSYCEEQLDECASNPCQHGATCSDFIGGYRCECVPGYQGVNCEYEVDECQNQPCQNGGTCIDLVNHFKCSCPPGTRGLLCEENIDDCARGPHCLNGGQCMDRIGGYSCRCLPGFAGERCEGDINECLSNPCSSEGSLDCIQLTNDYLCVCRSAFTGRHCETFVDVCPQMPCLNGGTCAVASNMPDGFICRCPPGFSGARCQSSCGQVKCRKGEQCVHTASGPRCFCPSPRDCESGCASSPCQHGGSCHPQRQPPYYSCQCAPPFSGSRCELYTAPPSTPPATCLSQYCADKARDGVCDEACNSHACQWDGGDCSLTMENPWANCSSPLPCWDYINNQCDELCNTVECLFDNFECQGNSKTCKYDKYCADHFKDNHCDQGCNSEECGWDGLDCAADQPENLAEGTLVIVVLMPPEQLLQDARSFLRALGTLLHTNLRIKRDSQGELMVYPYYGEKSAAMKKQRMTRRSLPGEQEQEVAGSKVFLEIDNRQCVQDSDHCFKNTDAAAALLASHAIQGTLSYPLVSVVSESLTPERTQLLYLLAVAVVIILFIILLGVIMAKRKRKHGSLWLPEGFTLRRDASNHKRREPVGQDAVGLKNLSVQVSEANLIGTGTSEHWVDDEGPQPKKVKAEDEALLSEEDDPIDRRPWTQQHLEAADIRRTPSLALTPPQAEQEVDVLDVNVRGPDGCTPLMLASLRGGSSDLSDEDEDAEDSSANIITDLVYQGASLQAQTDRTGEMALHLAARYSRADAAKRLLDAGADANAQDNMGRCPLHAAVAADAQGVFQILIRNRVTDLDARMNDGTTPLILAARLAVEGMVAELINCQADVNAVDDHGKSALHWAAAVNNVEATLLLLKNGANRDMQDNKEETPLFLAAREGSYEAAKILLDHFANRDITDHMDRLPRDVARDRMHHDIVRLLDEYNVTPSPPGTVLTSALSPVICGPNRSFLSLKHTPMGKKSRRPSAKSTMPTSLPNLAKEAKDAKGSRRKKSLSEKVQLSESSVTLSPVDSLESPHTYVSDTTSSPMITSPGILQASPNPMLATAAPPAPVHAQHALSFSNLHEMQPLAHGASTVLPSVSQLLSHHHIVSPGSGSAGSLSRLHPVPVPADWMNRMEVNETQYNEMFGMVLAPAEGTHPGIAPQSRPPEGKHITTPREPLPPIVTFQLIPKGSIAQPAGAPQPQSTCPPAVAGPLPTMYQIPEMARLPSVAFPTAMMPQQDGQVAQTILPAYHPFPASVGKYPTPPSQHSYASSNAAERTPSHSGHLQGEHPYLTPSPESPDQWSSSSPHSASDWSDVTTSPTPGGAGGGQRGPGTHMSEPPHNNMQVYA

[6] = molecular target: Pro-neuregulin-1, membrane-bound isoform (Homo sapiens) (UniProt Q02297); test: NRG1 binders on small-molecule microarrays, primary screen, psychiatric disease protein project, biochemical, small-molecule microarray, fluorescence 635/667 (AID 1075); settings: NRG1 binding, 635 nm fluorescence, higher = more signal;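 also: score combines 667 nm spot fluorescence with signal to noise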
Chain of Pro-neuregulin-1, membrane-bound isoform (Homo sapiens) (Q02297 whole entry, looked up, the tested form may be a part, canonical isoform): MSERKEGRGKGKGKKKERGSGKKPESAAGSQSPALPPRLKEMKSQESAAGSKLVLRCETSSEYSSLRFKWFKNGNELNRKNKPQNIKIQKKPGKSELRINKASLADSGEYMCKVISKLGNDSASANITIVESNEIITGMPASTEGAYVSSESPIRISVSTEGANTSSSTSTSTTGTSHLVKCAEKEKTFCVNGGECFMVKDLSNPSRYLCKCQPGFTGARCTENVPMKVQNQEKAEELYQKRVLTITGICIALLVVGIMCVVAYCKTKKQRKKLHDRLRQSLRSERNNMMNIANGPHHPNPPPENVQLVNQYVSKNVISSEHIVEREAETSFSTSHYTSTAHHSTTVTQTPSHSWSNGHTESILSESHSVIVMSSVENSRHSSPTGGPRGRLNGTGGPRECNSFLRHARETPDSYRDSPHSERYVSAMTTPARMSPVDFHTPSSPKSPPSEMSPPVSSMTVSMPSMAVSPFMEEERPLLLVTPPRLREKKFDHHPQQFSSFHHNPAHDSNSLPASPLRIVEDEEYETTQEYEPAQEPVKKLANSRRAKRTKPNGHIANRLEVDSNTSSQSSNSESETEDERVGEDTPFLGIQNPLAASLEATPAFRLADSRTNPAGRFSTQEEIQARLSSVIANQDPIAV

[7] = tested on: Neuregulin-1 EGF-like domain; test: binders of neuregulin-1 EGF-like domain, primary screen, biochemical, small-molecule microarray, 635 nm fluorescence (AID 1081); settings: small-molecule microarray binding, higher = more signal;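 also: binding of the protein to compounds printed on small-molecule microarray slides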
[8] = FRG1 promoter luciferase signal modulators, primary screen, FRG1 inhibition for FSHD, cell-based, C2C12 myotubes, firefly/Renilla luciferase, luminescence (AID 1084); settings: higher = more signal, called active from +8 up or from −8 down
[9] = binders of probe aFST on microarray, primary screen, stem cell growth factor project, biochemical, small-molecule microarray, fluorescence 635/667 (AID 1086); settings: higher = more signal;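 also: score merges 667 nm fluorescence with signal-to-noise of each printed compound spot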
[10] = binders of probe aHhip on microarray, primary screen, stem cell growth factor project, biochemical, small-molecule microarray, fluorescence 635/667 (AID 1087); settings: higher = more signal;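 also: score merges spot fluorescence at 667nm with spot signal to noise ratio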
[11] = tested on: PRMT1 (protein arginine N-methyltransferase 1); test: PRMT1 binders on small-molecule microarrays, primary screen, biochemical, small-molecule microarray, 635 nm fluorescence (AID 1088); settings: small-molecule microarray binding, higher = more signal;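 also: binding of Prmt1 protein to compounds spotted on small-molecule microarray slides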
[12] = yeast growth modulation, basal conditions, primary screen, YJM789 clinical isolate, OD600, 24 h (AID 1089);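 also: growth of clinical yeast isolate S. cerevisiae YJM 789 seeded 1000 cells per well; test concentration not given here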; settings: S. cerevisiae YJM789 growth, higher = more signal, called active from +8 up or from −8 down
[13] = fission yeast growth modulation, primary screen, strain 972, OD600, 24 h, no modulator (AID 1090);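 also: basal condition with compound alone and no growth modifier present; test concentration not given here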; settings: S. pombe 972 growth, higher = more signal, called active from +8 up or from −8 down
[14] = S. cerevisiae growth modulation with rapamycin, primary screen, strain BY4716, OD600, 96 h (AID 1091); settings: higher = more signal, called active from +8 up or from −8 down; also: test concentration not given here
[15] = molecular target: Torsin-1A-interacting protein 2 (Homo sapiens) (UniProt Q8NFQ8); test: LULL1 binders on small-molecule microarray, primary screen, cell lysate, human LULL1 lysate, 635/667 nm fluorescence (AID 1092); settings: hLULL1 lysate binding, 635 nm fluorescence, higher = more signal;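 also: probe is lysate of COS7 cells overexpressing human LULL1; score merges per-feature 667 nm fluorescence with signal-to-noise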
Chain of Torsin-1A-interacting protein 2 (Homo sapiens) (Q8NFQ8 whole entry, looked up): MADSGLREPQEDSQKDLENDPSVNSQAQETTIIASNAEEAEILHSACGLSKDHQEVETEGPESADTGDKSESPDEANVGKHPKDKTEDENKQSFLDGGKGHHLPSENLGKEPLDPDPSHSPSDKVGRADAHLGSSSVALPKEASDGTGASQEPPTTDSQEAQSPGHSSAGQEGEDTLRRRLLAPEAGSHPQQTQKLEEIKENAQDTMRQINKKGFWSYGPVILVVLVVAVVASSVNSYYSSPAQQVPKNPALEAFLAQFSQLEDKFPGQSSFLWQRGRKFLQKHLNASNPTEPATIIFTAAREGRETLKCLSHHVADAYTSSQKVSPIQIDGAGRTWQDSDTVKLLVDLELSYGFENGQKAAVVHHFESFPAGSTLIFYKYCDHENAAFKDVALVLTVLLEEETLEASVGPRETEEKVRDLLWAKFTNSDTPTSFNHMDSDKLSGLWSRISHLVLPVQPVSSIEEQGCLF

[16] = E. coli growth modulation, two-sided OD650, primary screen, E. coli filamentation project, strain DRC41, 24 h (AID 1093); settings: OD650, 24 h, higher = more signal, called active from +8 up or from −8 down;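 also: MC1000 strain lacking acrAB efflux and sulA so SOS filamentation is blocked; test concentration not given here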
[17] = small-molecule microarray binders of probe aLefty2, primary screen, biochemical, biotinylated probe, 635/667 nm fluorescence (AID 1094); settings: higher = more signal;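 also: score merges spot fluorescence near 667 nm with spot signal-to-noise ratio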
[18] = tested on: Noggin (protein binding on small-molecule microarray); test: Noggin binders on small-molecule microarray, primary screen, biochemical, 635/667 nm fluorescence (AID 1095); settings: 635 nm fluorescence, higher = more signal;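 also: score merges 667 nm feature fluorescence with signal to noise over triplicate slides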
[19] = molecular target: Neurogenic locus notch homolog protein 3 (Homo sapiens) (UniProt Q9UM47); test: NOTCH3 binders on small-molecule microarray, primary screen, biochemical, 635/667 nm fluorescence (AID 1096); settings: NOTCH3 binding, 635 nm fluorescence, higher = more signal
[20] = small-molecule microarray binders of probe aEGFR, primary screen, biochemical, biotinylated probe, 635/667 nm fluorescence (AID 1097); settings: higher = more signal;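 also: probe is a biotinylated anti-EGFR antibody binding compounds printed on slides; score combines fluorescence near 667 nm and signal to noise of each spot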

Compound | composite z-score [1] | composite z-score [2] | composite z-score [3] | composite z-score [4] | composite z-score [5] | composite z-score [6] | composite z-score [7] | z-score [8] | composite z-score [9] | composite z-score [10] | composite z-score [11] | z-score [12] | z-score [13] | z-score [14] | composite z-score [15] | z-score [16] | composite z-score [17] | composite z-score [18] | composite z-score [19] | composite z-score [20]
COc1ccc(O[C@H]2C=C[C@@H](c3ccccc3)O[C@@H]2CON=C(C)C)cc1 | 0.332 | -0.0694 | 0.0333 | -0.531 | -0.286 | 0.112 | -0.0241 | 0.359 (inactive) | -0.195 | 0.107 | -0.818 | 0.278 (inactive) | -2.91 (inactive) | 0.0212 (inactive) | -0.222 | 0.511 (inactive) | 0.175 | -0.0668 | -0.943 | 0.0102
COC(=O)NCC=Cc1nc(CCCO)co1 | -0.596 | 0.273 | -0.0174 | 0.525 | 0.623 | 0.177 | 0.414 | -0.435 (inactive) | 0.0512 | -0.287 | -0.227 | 0.084 (inactive) | 0.211 (inactive) | 0.214 (inactive) | 0.39 | 0.423 (inactive) | -0.0139 | 0.501 | 0.903 | 0.0678
C=Cc1ccc([C@H]2N[C@H](C(=O)O)CC[C@@H]2C)cc1 | -0.372 | 0.056 | -0.156 | 0.145 | -0.226 | -0.284 | 0.564 | 1.35 (inactive) | -0.0301 | 0.0399 | -1.29 | -0.382 (inactive) | -0.261 (inactive) | -0.676 (inactive) | -0.447 | 0.58 (inactive) | 0.0772 | 0.0295 | 0.417 | -0.0349
CO[C@H]1COC(=O)[C@H](C)NC(=O)[C@@H](C)COC(=O)[C@H]2CCCN2C(=O)CC=C[C@H]1C | -0.403 | 1.06 | -0.216 | 0.347 | 0.338 | -0.499 | 0.175 | -0.345 (inactive) | -0.0694 | -0.179 | 1.08 | -0.282 (inactive) | -0.658 (inactive) | -0.571 (inactive) | -0.412 | 0.492 (inactive) | -0.138 | 0.542 | 0.358 | -0.0689
COc1ccc(O[C@@H]2[C@H](O)CO[C@@H]2C=Cc2ccccc2)cc1 | -0.277 | 0.232 | -0.0482 | 0.336 | -0.0587 | 0.46 | 0.102 | -0.136 (inactive) | 0.0116 | 0.281 | 0.123 | -0.565 (inactive) | -1.51 (inactive) | 0.0945 (inactive) | 0.11 | 0.0038 (inactive) | -0.238 | 0.135 | 0.0877 | -0.163
CCCCC#C[C@@H]1C=C[C@H](Oc2ccc(C(=O)OC)cc2)[C@@H](COC(=O)OCC)O1 | -0.367 | 0.956 | -0.0874 | 0.495 | 0.65 | 0.338 | 0.733 | -2.03 (inactive) | 0.153 | 0.178 | 0.888 | 0.143 (inactive) | -19.5 (active) | -0.611 (inactive) | 0.508 | 0.197 (inactive) | -0.115 | 0.198 | 0.531 | -0.0051
CCc1cc2c(nc1CC)CCN(CCC(C)=NO[C@H](C)c1cn([C@H](CO)Cc3ccccc3)nn1)C2 | 0.111 | 0.985 | -0.0154 | 0.0116 | -0.0913 | 0.107 | 0.595 | 0.834 (inactive) | -0.129 | -0.249 | 1.05 | -0.563 (inactive) | -0.484 (inactive) | -0.112 (inactive) | 0.461 | -0.0004 (inactive) | 0.0336 | 0.336 | -0.171 | -0.142
CO[C@H]1COC(=O)[C@H](C)NC(=O)CC=C[C@@H](C)[C@H](OC)COC(=O)[C@@H](OCc2ccccc2)C=C[C@@H]1C | -0.628 | 0.996 | -0.0877 | -0.299 | -0.542 | -0.954 | -1.45 | -0.0754 (inactive) | 0.0521 | -0.0994 | 0.269 | -0.365 (inactive) | -0.123 (inactive) | -0.118 (inactive) | -0.986 | 0.786 (inactive) | -0.166 | 0.941 | -0.458 | -0.15
O=C(NN=C1C[C@@H](O)[C@@H](O)[C@@H]2[C@@H]3C(=O)N(C[C@@H]4CCCO4)C(=O)[C@@H]3CC[C@H]12)OCc1ccccc1 | 0.0589 | 0.349 | -0.118 | -0.0255 | -0.248 | -0.117 | -0.637 | -0.361 (inactive) | 0.556 | -0.0994 | -0.166 | 0.387 (inactive) | 0.499 (inactive) | -0.186 (inactive) | 0.126 | 0.52 (inactive) | 0.0061 | -0.284 | -0.696 | -0.19
C=C(C)C(=O)OCC1CN2[C@@H](CC[C@@H](C)[C@@H]2c2ccc(Br)cc2)C(=O)O1 (stereo not given in full) | -0.393 | 0.0802 | -0.15 | 0.2 | 0.331 | -0.0076 | 0.546 | 1.11 (inactive) | 0.444 | -0.21 | 0.855 | 0.275 (inactive) | -0.369 (inactive) | -0.427 (inactive) | 0.734 | -0.166 (inactive) | -0.118 | 0.172 | 0.947 | -0.128
